Consider 30 molecules from PubChem BioAssay (NCATS).

Values joined by “and” are separate entries in the source; they are usually repeats but may differ in a detail not shown here. Identical values can stand only once. Records with an inconclusive call do not appear. A number with no mark means an inactive call. Active and inactive are the calls of the source. Calls come from the whole dose curve; as a rule, active = well fitted curve in the direction sought with a large enough effect; inconclusive = small, poorly fitted or top-dose-only effect, or another doubt; inactive = no such curve, though single readings can be large; an effect the other way counts as inactive or inconclusive. Where a SMILES comes first, the peptide text is derived from it.
% is set by controls: 0 for no effect and ±100 for the full control effect; potency is the fitted concentration of half-maximal effect.
Note: nearly all actives have a fitted effect of over 70% in size.

The first experiment is described as follows: Primary qHTS for inhibitors of nuclear receptor binding SET domain protein 2 (NSD2) in an isogenic RCH-ACV NSD2 p.E1099K mutant (9B) (AID 1645876). The settings on record: RCH-ACV NSD2 E1099K (9B) viability, CellTiter-Glo, 72 h; series mostly up to 44.9 µM. A general note: qHTS replaces the single test concentration by a dilution series.
As for `CCn1c(=O)c2c(nc(/C=C/c3ccc(OC)c(OC)c3)n2C)n(CC)c1=O`, the Potency result was “inactive”.
In the case of `N=C(N)c1ccc2nc(-c3cc(CC(=O)N[C@@H](CC(=O)O)C(=O)O)cc(-c4cc(S(N)(=O)=O)ccc4O)c3O)[nH]c2c1`, the Potency result was “inactive”.
Same read-out and setting: then `O=C(/C=C/N1C[C@H]2C[C@@H]1CN2c1ccccn1)c1ccccc1O`, with “inactive”; and `O=C(Nc1ccccc1)Nc1ccc(-c2ccc(C(=O)[C@@H]3CCC[C@H]3C(=O)O)cc2)cc1`, with “inactive”; and `Cc1ncsc1-c1ccc([C@H](C)NC(=O)[C@@H]2C[C@@H](O)CN2C(=O)[C@@H](NC(=O)COCCCOCCNC(=O)C[C@@H]2N=C(c3ccc(Cl)cc3)c3c(sc(C)c3C)-n3c(C)nnc32)C(C)(C)C)cc1`, with 0.0148 µM (active).
In the case of `O=C(O)C[C@H]1CCc2c1[nH]c1ccc(OCc3ccc(C4CCCC4)c(C(F)(F)F)c3)cc21`, the Potency entry is “inactive”.
For the molecule `CC/C(=C(/c1ccc(O)cc1)c1ccc(OCCNC)cc1)c1ccccc1`, the Potency is 33.2 µM (active).
`C=C1C[C@H]2C=Nc3cc(OCCCOc4cc5c(cc4OC)C(=O)N4CC(=C)C[C@H]4C=N5)c(OC)cc3C(=O)N2C1`: the Potency result is “inactive”.
Still for that read-out and setting: under `COc1cc(N2CCN(C)CC2)ccc1Nc1ncc2c(n1)N(C)c1ccccc1C(=O)N2C` stands 2.35 µM (active); under `CC(C)(O)CNc1ncc(-c2ccnc(Nc3ccncc3)n2)c(CC2CC2)n1`, 4.17 µM (active).
On to `O=c1[nH]nc2c3c(cccc13)NC(CN1Cc3ccccc3C1)=N2`, for which the Potency is 20.9 µM (active).
Still for that read-out and setting: then `CCNCCS(=O)(=O)NC[C@@]1(c2ccccc2)SC(NC(=O)C(C)(C)C)=NN1C(=O)C(C)(C)C`, with 0.0093 µM (active); and `Cc1cnc(NC(=O)c2cc(Oc3cnc(C(=O)N(C)C)nc3)c3cc(C)oc3c2)cn1`, with “inactive”.
Still for that read-out and setting: under `N[C@@H](CCC(=O)O)C(=O)N[C@@H](Cc1c[nH]c2ccccc12)C(=O)O` (H-Glu-Trp-OH) stands “inactive”; under `C=C1/C(=C\C=C2/CCC[C@]3(C)[C@@H]([C@H](C)CCCC(C)(C)O)CC[C@@H]23)C[C@@H](O)C[C@@H]1O`, 20.9 µM (active) and 18.6 µM (active); under `CCn1c(=O)c(-c2ccc(-c3cncc(C)n3)cc2Cl)cc2cnc(NCCC3CCN(C)CC3)nc21`, 1.18 µM (active).
On to `CCCc1cc(C(=O)N[C@H](Cc2ccc(-c3cccc(OC(F)(F)F)c3)nc2)C(=O)N[C@@H]2CCNC2)sc1C`, for which the Potency was 6.61 µM (active).
For the molecule `CCS(=O)(=O)Nc1ccc(Oc2ccc(F)cc2F)c(-c2cn(C)c(=O)c3[nH]ccc23)c1`, the Potency is 0.0132 µM (active).
As for `NC(=O)c1cnc2[nH]ccc2c1NC1C2CC3C[C@H]1CC(O)(C3)C2` (some centres undefined), the Potency was 9.34 µM (active).
The same measure, in the same setting: under `CCOc1cc(/C=C2/C(=O)N(c3ccccc3)N=C2C)cc(Cl)c1OCC(=O)OC` stands “inactive”; under `CCC1CCCCN1C(=O)n1ncc(C(O)(c2ccccc2)c2ccccc2)n1` (centres undefined), 10.5 µM (active).
Turning to `NS(=O)(=O)c1ccc(S(=O)(=O)Nc2cccc3c(Cl)c[nH]c23)cc1`, the Potency is 0.742 µM (active).
As for `O=C(C[C@@H]1C/C=C\CCC(=O)O[C@H](c2ccccc2)CNC1=O)NCc1ccc(Cl)cc1`, the Potency result is “inactive”.

A short description of a further experiment: Primary qHTS for inhibitors of nuclear receptor binding SET domain protein 2 (NSD2) in an RCH-ACV wild type WT cells (2C) (AID 1645877). The conditions noted are these: RCH-ACV (leukaemia line) NSD2 WT (2C) viability, CellTiter-Glo, 72 h; series mostly up to 44.9 µM.
Regarding `COc1ccc([C@@H](O)[C@@H](C)Oc2ccc([C@H]3O[C@H](c4ccc(O[C@H](C)[C@H](O)c5ccc(OC)c(OC)c5)c(OC)c4)[C@H](C)[C@H]3C)cc2OC)cc1OC`, the Potency is 5.25 µM (active).
Take `CN1CCN(C(=O)[C@H]2[C@@H](C(=O)O)[C@H]3CC[C@@H]2O3)CC1`: the activity change, negative = cell killing was 4.4% [at 9.23 µM].
For `CN(C)CCOc1ccc(-c2nc(-c3ccc4c(c3)CC/C4=N\O)c(-c3ccncc3)[nH]2)cc1`, the Potency is 10.5 µM (active).
`CC(=O)N[C@H]1[C@H](O[C@@H]2c3ccc(c(Cl)c3)Oc3cc4cc(c3O[C@@H]3O[C@H](CO)[C@@H](O)[C@H](O)[C@H]3NC(=O)CCCCCCCC(C)C)Oc3ccc(cc3Cl)C[C@H]3NC(=O)[C@H](N)c5ccc(O)c(c5)Oc5cc(O)cc(c5)[C@H](NC3=O)C(=O)N[C@H]4C(=O)N[C@H]3C(=O)N[C@@H]2C(=O)N[C@@H](C(=O)O)c2cc(O)cc(O[C@H]4O[C@H](CO)[C@@H](O)[C@H](O)[C@@H]4O)c2-c2cc3ccc2O)O[C@H](CO)[C@@H](O)[C@@H]1O`: the Potency entry is “inactive”.
For `Cc1cc(C)cc(Oc2ccc(CNC(=O)[C@H](C)N)cc2C)c1`, the Potency is 18.6 µM (active).
Regarding `N=C(N)c1ccc2nc(-c3cc(CC(=O)N[C@@H](CC(=O)O)C(=O)O)cc(-c4cc(S(N)(=O)=O)ccc4O)c3O)[nH]c2c1`, the Potency entry is “inactive”.
Turning to `O=C(/C=C/N1C[C@H]2C[C@@H]1CN2c1ccccn1)c1ccccc1O`, the Potency entry was “inactive”.
With `Cc1ncsc1-c1ccc([C@H](C)NC(=O)[C@@H]2C[C@@H](O)CN2C(=O)[C@@H](NC(=O)COCCCOCCNC(=O)C[C@@H]2N=C(c3ccc(Cl)cc3)c3c(sc(C)c3C)-n3c(C)nnc32)C(C)(C)C)cc1`, the Potency is 0.0186 µM (active).
With `O=C(O)C[C@H]1CCc2c1[nH]c1ccc(OCc3ccc(C4CCCC4)c(C(F)(F)F)c3)cc21`, the Potency entry was “inactive”.
For the molecule `C=C1C[C@H]2C=Nc3cc(OCCCOc4cc5c(cc4OC)C(=O)N4CC(=C)C[C@H]4C=N5)c(OC)cc3C(=O)N2C1`, the Potency entry was “inactive”.
`COc1cc(N2CCN(C)CC2)ccc1Nc1ncc2c(n1)N(C)c1ccccc1C(=O)N2C`: the Potency is 2.35 µM (active).
As for `CC(C)(O)CNc1ncc(-c2ccnc(Nc3ccncc3)n2)c(CC2CC2)n1`, the Potency was 3.72 µM (active).
For `CCNCCS(=O)(=O)NC[C@@]1(c2ccccc2)SC(NC(=O)C(C)(C)C)=NN1C(=O)C(C)(C)C`, the Potency is 0.0074 µM (active).
Same read-out and setting: then `Cc1cnc(NC(=O)c2cc(Oc3cnc(C(=O)N(C)C)nc3)c3cc(C)oc3c2)cn1`, with “inactive”.
Still for that read-out and setting: then `N[C@@H](CCC(=O)O)C(=O)N[C@@H](Cc1c[nH]c2ccccc12)C(=O)O` (H-Glu-Trp-OH), with “inactive”.
In the case of `C=C1/C(=C\C=C2/CCC[C@]3(C)[C@@H]([C@H](C)CCCC(C)(C)O)CC[C@@H]23)C[C@@H](O)C[C@@H]1O`, the Potency is 16.6 µM (active).
Turning to `CCn1c(=O)c(-c2ccc(-c3cncc(C)n3)cc2Cl)cc2cnc(NCCC3CCN(C)CC3)nc21`, the Potency was 1.32 µM (active).
As to `Cc1c(C(=O)Nc2ccc(Oc3ccnc4[nH]cc(-c5ccccc5)c34)c(F)c2)c(=O)n(-c2ccc(F)cc2)n1C`, the Potency is 1.86 µM (active).
Consider `Cc1ccc(NC(=O)[C@H]2CCCN(C(=O)c3c(C)cccc3F)[C@H]2c2ccc(NC3CCCC3)cc2)cc1C(F)(F)F`, for which the Potency entry was “inactive”.
The same measure, in the same setting: under `CCCc1cc(C(=O)N[C@H](Cc2ccc(-c3cccc(OC(F)(F)F)c3)nc2)C(=O)N[C@@H]2CCNC2)sc1C` stands 5.9 µM (active); under `CCS(=O)(=O)Nc1ccc(Oc2ccc(F)cc2F)c(-c2cn(C)c(=O)c3[nH]ccc23)c1`, 0.0074 µM (active); under `NC(=O)c1cnc2[nH]ccc2c1NC1C2CC3C[C@H]1CC(O)(C3)C2` (some centres undefined), 9.34 µM (active).
Take `CCOc1cc(/C=C2/C(=O)N(c3ccccc3)N=C2C)cc(Cl)c1OCC(=O)OC`: the Potency entry was “inactive”.
For the molecule `CCC1CCCCN1C(=O)n1ncc(C(O)(c2ccccc2)c2ccccc2)n1` (centres undefined), the Potency is 14.8 µM (active).
Take `NS(=O)(=O)c1ccc(S(=O)(=O)Nc2cccc3c(Cl)c[nH]c23)cc1`: the Potency is 0.59 µM (active).
As for `O=C(C[C@@H]1C/C=C\CCC(=O)O[C@H](c2ccccc2)CNC1=O)NCc1ccc(Cl)cc1`, the Potency entry was “inactive”.
